From PubChem BioAssay
WRN helicase inh: qHTS for Inhibitors of WRN Helicase; AID 651768, 2012; WRN helicase unwinding, fluorescent forked duplex, kinetic; 360,000 tested, 0.46% active; Potency, µM (doses to about 114 µM), for inactives: top-dose activity change, negative = inhibition, actives largely listed as inhibitors; Bifunctional 3'-5' exonuclease/ATP-dependent helicase WRN (Homo sapiens), Q14191; also: % is scaled to controls: 0 for no effect and ±100 for the full control effect; nearly all actives have a fitted effect of over 55% in size
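Kinetic fluorescence helicase assay: unwinding of a quenched forked DNA duplex (100 nM final) with 2 mM ATP final raises red fluorescence (525/598 nm). Compounds sat 15 min at room temperature with 20 nM WRN beforehand.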
Pol eta inh: qHTS for Inhibitors of Polymerase Eta; DNA polymerase eta (Homo sapiens), Q9Y253; recombinant Pol eta, fluorescent DNA replication assay; Potency, µM (doses to about 114 µM), for the others: at the top dose activity change, negative = inhibition, most hits filed as inhibitors; 390,000 tested, 1.2% active; AID 588591, 2011; also: % is scaled to controls: 0 for no effect and ±100 for the full control effect
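Pol eta (10 nM) was preincubated with compounds for 15 min at room temperature, after which fluorescent replication substrate (50 nM final) was added to start the reaction. Fluorescence was read kinetically at 0 and 10 min.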
FEN1 inh: qHTS Assay for the Inhibitors of Human Flap endonuclease 1 (FEN1). Potency, µM (doses to about 114 µM), for the others: top-dose activity change, negative = inhibition, usual class: inhibitors. Recombinant FEN1 flap cleavage, fluorescence, 15 min. 390,000 tested, 0.35% active. P39748. AID 588795, 2011; also: % is scaled to controls: 0 for no effect and ±100 for the full control effect; nearly all actives have a fitted effect of over 65% in size
Target sequence (P39748 whole entry, looked up): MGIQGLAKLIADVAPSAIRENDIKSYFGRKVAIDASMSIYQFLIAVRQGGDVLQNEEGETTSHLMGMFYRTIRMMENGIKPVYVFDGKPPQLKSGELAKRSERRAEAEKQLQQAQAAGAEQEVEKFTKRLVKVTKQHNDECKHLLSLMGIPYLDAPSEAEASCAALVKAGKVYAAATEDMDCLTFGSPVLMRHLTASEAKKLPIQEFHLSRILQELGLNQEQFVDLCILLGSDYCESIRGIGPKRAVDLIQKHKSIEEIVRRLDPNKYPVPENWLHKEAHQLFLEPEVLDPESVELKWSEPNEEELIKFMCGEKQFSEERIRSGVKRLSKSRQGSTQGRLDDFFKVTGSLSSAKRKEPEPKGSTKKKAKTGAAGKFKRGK
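Quantitative HTS format: each compound was titrated, incubated with 10 nM nuclease for 15 min at room temperature, then challenged with flap substrate at 50 nM final. Signal change over 15 min gave concentration–effect curves.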
POLK inh: qHTS for Inhibitors of Polymerase Kappa. DNA polymerase kappa (Homo sapiens), Q9UBT6. purified Pol kappa, fluorescent DNA synthesis assay, 10 min. Potency, µM (titrated, usually from 107 µM), without a hit: at the highest dose activity, negative = inhibition, usual class: inhibitors. 400,000 tested, 0.53% active. AID 588579, 2011; also: % is scaled to controls: 0 for no effect and ±100 for the full control effect
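Kinetic fluorescence readout at 0 and 10 min followed reaction start with substrate at 50 nM final. Beforehand, enzyme (10 nM Pol kappa) stood 15 min with compound at room temperature; buffer-only wells were negative controls.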
POLB inh: qHTS Assay for Inhibitors of DNA Polymerase Beta. P06746. Pol beta primer extension/strand displacement, fluorescence kinetic. Potency, µM (titrated, usually from 114 µM), for inactives: at the highest dose activity change, negative = inhibition, most hits filed as inhibitors. 340,000 tested, 1.3% active. AID 485314, 2010; also: % is scaled to controls: 0 for no effect and ±100 for the full control effect
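Preincubation: enzyme (10 nM) with compound, 15 min, RT. Reaction: substrate added to 50 nM final. Reads: 0 and 10 min. Analysis: normalized, Hill fit.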
Pol iota inh: qHTS for Inhibitors of Polymerase Iota; Pol iota fluorescent replication assay, 10 min; Potency, µM (series often up to 115 µM), for the others: top-dose activity, negative = inhibition, most hits filed as inhibitors; 390,000 tested, 1% active
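Pol iota at 10 nM preincubated 15 min with compounds at room temperature; reaction started with fluorescent substrate, 50 nM final. Fluorescence read kinetically at 0 and 10 min; buffer-only wells as negative control.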
Numbers without * were called inactive; ? = inconclusive; / = no result shown; [ ] = another dose, or the depositor's remark. Rows were chosen to be rich in hits. Some 2.4% of all compounds tested hit in one or more screens of this group. Calls follow the shape of the dose curve; as a rule, active = well fitted curve in the direction sought with a large enough effect; inconclusive = small, poorly fitted or top-dose-only effect, or another doubt; inactive = no such curve, though single readings can be large; an effect the other way counts as inactive or inconclusive. Potency is read from the fitted curve at half-maximal effect.

SMILES	WRN helicase inh	Pol eta inh	FEN1 inh	POLK inh	POLB inh	Pol iota inh
O=C(O)c1cc2nccc(-c3ccco3)n2n1	-5.0%[11.6 µM]	17.8µM*	-24.6%	?	0.3%	?
O=C(CSc1nnc(-c2ccccc2)o1)c1nnc(-c2ccccc2)o1	-22.4%	20µM*	9.1%	-13.7%	-24.1%	-23.9%
Cc1ccc(O)c(CP(=O)(c2ccccc2)c2ccccc2)c1	-8.2%[57.1 µM]	-19.6%	-9.5%	-1.5%	30.4%	27.2%
CCc1nnc(NS(=O)(=O)c2ccc(NC(=O)/C=C/c3ccc(OC)cc3OC)cc2)s1	?	?	-19.7%	?	56.2µM*	?
NS(=O)(=O)c1ccc(-c2ccc(/C=C3\NC(=S)NC3=O)o2)cc1	-31.4%	79.4µM*	50.1µM*	50.1µM*	10.7%	10µM*
CCOC(=O)Cc1ccc(NC(=O)N(Cc2ccc(OC)cc2)C2CCN(C(C)=O)CC2)cc1	/	-7.8%	-5.3%	-12.4%	?	2.0%
CCN1CCN(c2cc3c(cc2F)c(=O)c(S(=O)(=O)c2cc(C)cc(C)c2)cn3CC)CC1	/	-5.0%	14.2%	-4.5%	2.2%	15.3%
O=C(Nc1ccc(S(=O)(=O)Nc2ncccn2)cc1)c1cccc(Cl)c1	/	-17.9%	18.4%	-15.9%[60.1 µM]	-10.2%	20.4%
CCNc1ncc2nc(-c3cccc(C#N)c3)c(=O)n(CCC#N)c2n1	/	/	/	3.3%[60.1 µM]	/	/
CN(C)C1C(=O)C(C(N)=O)C(=O)C2(O)C(=O)C3C(=O)c4c(O)ccc(Cl)c4C(O)C3CC12 (stereo not given)	/	/	/	35.5µM*	/	/
CN(C)C(CNC(=O)CCOc1ccccc1)c1ccco1 (stereo not given)	-17.8%	?	-12.8%	79.4µM*	?	31.6µM*
Cc1ccc(NC(=O)CCS(=O)(=O)c2ccc(Br)s2)cc1	5.6%	-13.1%	-1.7%	-6.6%	1.6%	158.4%
NC(=O)c1c(NC(=O)COC(=O)c2ccc(O)c(Cl)c2)sc2c1CCCC2	-32.7%	50.1µM*	?	-24.9%	/	?
O=C(N/N=C/c1ccc([N+](=O)[O-])o1)c1cc(-c2ccncc2)nc2ccccc12	-11.0%[57.1 µM]	89.1µM*	-7.3%	?	?	?
Cc1ccc(N2C(=O)[C@@H]3[C@H](C2=O)C2c4ccccc4C=CN2[C@@H]3C(=O)c2ccco2)cc1 (stereo not given in full)	-22.8%	?	-6.1%	-23.2%	6.0%	?
O=C(c1ccco1)N1CCC2(CCCN(Cc3ccccc3)C2)CC1	/	/	/	-0.1%[60.1 µM]	/	/
CC1(C)C(=O)Nc2ccccc2N1C(=O)CSc1ncccn1	-4.6%[11.6 µM]	?	-15.2%	?	?	44.7µM*
COc1ccc(OC)c(NCc2cccn2-c2nnc(N3CCCCC3)s2)c1	/	-12.8%	-22.4%	-6.5%	2.7%	38.2%
COc1ccc(-c2nnc(SCC(=O)Nc3c(C)cccc3C)nc2-c2ccc(OC)cc2)cc1	/	-19.8%	-11.1%	-13.4%	-13.3%	-21.7%
O=c1c2ccccc2sn1-c1ccc(F)cc1	-4.6%[11.6 µM]	5.3%	79.4µM*	-2.3%	/	?
Nc1ccccc1SC(CC(=O)c1ccccc1)c1ccc([N+](=O)[O-])cc1 (stereo not given)	-27.0%	-6.0%	/	/	/	/
O=C1CCCc2c1sc1nc3n(c(=O)c21)CCCCC3	1.5%	-11.8%	-14.2%	-0.5%	28.6%	15.3%
CN(C)c1ccc(C=c2c3ccccc3n3c2c2ccccc2[n+]3C)cc1	10µM*	?	31.6µM*	-18.9%	/	?
COC(=O)c1ccc(-n2c(C)cc(C(=O)CCl)c2C)cc1	-10.4%[57.1 µM]	?	16.0%	-5.1%	-10.8%	12.6µM*
